Source: PubChem (SRMLSC)
Shown are actives, neighbours in structure and some others; about 6.5% of the full set was active somewhere.
Fluor 339 460 – intrinsic fluorescence of library compounds, ex339/em460 – biochemical, MLSMR library, data from DPM-DC assay, artefact control, profiling panel; fluorescence fold increase at 10 µM; AID 709, 2007; 65,000 tested, 5.5% active; compound autofluorescence, ex339/em460 nm, NADH buffer; hits give high values; 1 = no-compound wells, NADH background;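 active means at 10 µM, mean starting fluorescence two-fold or more over control wells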;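 further: signal is the first read of a kinetic run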
PMK inhibit – S. pneumoniae PMK inhibitors, primary screen, biochemical, mevalonate pathway, pilot trial included; phosphomevalonate kinase (Streptococcus pneumoniae D39); purified PMK, PK/LDH-coupled NADH absorbance 340 nm; inhibition, % at 10 µM; 65,000 tested, 0.49% active; AID 539, 2006;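 active means top-ranked compounds by inhibition in the single 10 µM screen, taking a fixed number of the strongest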;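 further: 0% = full reaction with DMSO carrier and 100% = background rate without enzyme reaction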
MK inhibit – S. pneumoniae MK inhibitors, primary screen, biochemical, PK/LDH-coupled NADH absorbance; mevalonate kinase [Streptococcus pneumoniae D39]; purified MK, PK/LDH-coupled NADH absorbance 340 nm; inhibition, % at 10 µM; 65,000 tested, 0.48% active; AID 555, 2006;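 active means ranked among the strongest by inhibition in the single 10 µM screen, a fixed top-ranked set picked for dose follow-up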
DPM-DC inhibit – S. pneumoniae DPM-DC inhibitors, primary screen, biochemical, PK/LDH-coupled NADH fluorescence | purified DPM-DC | calls only at 10 µM | 65,000 tested, 0.49% active;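 active means the 320 compounds with the highest percent inhibition in the single-dose primary screen, excluding strongly autofluorescent ones, cut at about 32% in these data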;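 further: kinetic rate of NADH fluorescence loss reporting ADP formed by the decarboxylase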
NADH enzymes – inhibitors of PK/LDH coupling enzymes, profiling panel, artefact control, biochemical, MLSMR library. coupled PK/LDH NADH assays, four targets. IC50, µM (highest dose often 10 µM), for the others: at the highest dose inhibition. 65,000 tested, 0.02% active;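 active means single-dose screening hits from any of four coupled enzyme assays that gave an IC50 when retested across doses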;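 further: the DPM-DC format reads NADH fluorescence rather than 340 nm absorbance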
A340 absorber – compound light absorbance at 340 nm, profiling panel, artefact control, biochemical, MLSMR library, data from PS, PMK, MK assays | 65,000 tested, under 10 active | fold change at 10 µM | compound absorbance at 340 nm, fold over control;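 active means at 10 µM dose, initial 340 nm absorbance at least 2 fold that of control wells; inactive means change under 2 fold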;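 further: initial absorbance extrapolated from kinetic A340 decline of NADH oxidation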
Active calls of the source: *.

`CC(C)Cn1cc(C(=O)N2CCN(c3ccccn3)CC2)c2c3ccccc3n(C)c2c1=O` gave Fluor 339 460 2.1*, PMK inhibit 7, MK inhibit 9, DPM-DC inhibit inactive, NADH enzymes 5% and A340 absorber 1.
Screening COCCNC(=O)C(c1ccc(C)o1)N(C(=O)c1snc(C(N)=O)c1N)c1cc(C)cc(C)c1 (stereo not given) returned Fluor 339 460 2.1*, PMK inhibit 14, MK inhibit 10, DPM-DC inhibit inactive, NADH enzymes 12% and A340 absorber 1.
For Cc1nn(-c2ccccc2)c2nc(-c3ccncc3)cc(C(=O)NCc3ccco3)c12 the results were Fluor 339 460 1.8, PMK inhibit 14, MK inhibit 0, DPM-DC inhibit inactive, NADH enzymes 11% and A340 absorber 1.1.
CC1(C)CC(=O)C(CCC(=O)c2ccccc2)C(C)(C)N1 (stereo not given) was read as Fluor 339 460 1.1, PMK inhibit 10, MK inhibit 3, DPM-DC inhibit inactive, NADH enzymes 4% and A340 absorber 0.98.
For Cc1c(C(=O)Nc2ccc(-n3cnnn3)cc2)oc2ccccc12 the results were Fluor 339 460 3.8*, PMK inhibit 10, MK inhibit 13, NADH enzymes 12% and A340 absorber 1.1.
`CC(NC(=O)c1ccco1)c1ccc2c(c1)OCCO2` (stereo not given) gave Fluor 339 460 1.1, PMK inhibit 5, MK inhibit 11, DPM-DC inhibit inactive, NADH enzymes 2% and A340 absorber 0.99.
For COC(=O)c1[nH]c2ccc(F)cc2c1NC(=O)CCN1CCN(Cc2ccc3c(c2)OCO3)CC1 the results were Fluor 339 460 2*, PMK inhibit 5, MK inhibit 7, DPM-DC inhibit inactive, NADH enzymes 6% and A340 absorber 1.1.
For COCCn1nnnc1C(c1cc2cc(OC)ccc2[nH]c1=O)N1CCC(Cc2ccccc2)CC1 (stereo not given) the results were Fluor 339 460 2.1*, PMK inhibit 6, MK inhibit 5, DPM-DC inhibit inactive, NADH enzymes 8% and A340 absorber 1.
Cc1ccc(S(=O)(=O)Cn2nnnc2C(c2ccc(F)cc2)N2CCC(C(N)=O)CC2)cc1 (stereo not given) was read as Fluor 339 460 1, PMK inhibit 16, MK inhibit 8, DPM-DC inhibit inactive, NADH enzymes 8% and A340 absorber 0.98.
`COc1ccc(C(=O)N2CCN(S(=O)(=O)c3cc(Cl)ccc3OC)CC2)cc1` gave Fluor 339 460 1, PMK inhibit 15, MK inhibit 6, DPM-DC inhibit inactive, NADH enzymes 11% and A340 absorber 0.99.
For CCN1c2ccccc2-c2nc3ccccc3n2C1c1cccnc1 (stereo not given) the results were Fluor 339 460 3.8*, PMK inhibit 7, MK inhibit 5, NADH enzymes 6% and A340 absorber 1.
Screening O=c1oc2c3c4c(cc2cc1-c1nc2ccccc2[nH]1)CCCN4CCC3 returned Fluor 339 460 2.1*, PMK inhibit 71*, MK inhibit 21, NADH enzymes 11% and A340 absorber 0.9.
CCCCNC(=O)Oc1cccc(N2CCCC2=O)c1 was read as Fluor 339 460 1.1, PMK inhibit 18, MK inhibit 8, DPM-DC inhibit inactive, NADH enzymes 9% and A340 absorber 1.
For N=c1c2c(-c3ccccc3)c(-c3ccccc3)oc2ncn1CCCN1CCOCC1 the results were Fluor 339 460 1.5, PMK inhibit 12, MK inhibit 12, DPM-DC inhibit inactive, NADH enzymes 11% and A340 absorber 1.1.
